Assay outcomes: PubChem BioAssay, The Scripps Research Institute Molecular Screening Center
GPR151 activ – activates the human receptor GPR151. PathHunter beta-arrestin GPR151 cells, luminescence. activation, % at 11.2 µM. hit rate 1% among 650,000. AID 1508602. Q8TDV0; in the data active = activation above about 4.9%
MITF inh – blocks human microphthalmia-associated transcription factor; O75030; AlphaScreen MITF homodimerization, bead proximity signal; inhibition, % at 2.6 µM; hit rate 0.91% among 650,000; AID 1259374; in the data active = inhibition above about 50%
TEAD-YAP block – TEAD-YAP interaction inhibition | AID 1259422 | HEK-TIYL cells, TEAD-Gal4/YAP UAS-luciferase luminescence | inhibition, % at 9.12 µM | hit rate 1.4% among 640,000; in the data active = inhibition above about 32%
FBW7 act – activators of human E3 ligase FBW7 | AlphaScreen FBW7–phospho-cyclin E peptide binding, activator screen | normalized activity (activation), % at 26.1 µM | hit rate 0.13% among 650,000; in the data active = normalized activity above about 1.9%;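 note: purified mutant Fbw7 with reduced substrate affinity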
Target sequence (Q969H0 whole entry, looked up): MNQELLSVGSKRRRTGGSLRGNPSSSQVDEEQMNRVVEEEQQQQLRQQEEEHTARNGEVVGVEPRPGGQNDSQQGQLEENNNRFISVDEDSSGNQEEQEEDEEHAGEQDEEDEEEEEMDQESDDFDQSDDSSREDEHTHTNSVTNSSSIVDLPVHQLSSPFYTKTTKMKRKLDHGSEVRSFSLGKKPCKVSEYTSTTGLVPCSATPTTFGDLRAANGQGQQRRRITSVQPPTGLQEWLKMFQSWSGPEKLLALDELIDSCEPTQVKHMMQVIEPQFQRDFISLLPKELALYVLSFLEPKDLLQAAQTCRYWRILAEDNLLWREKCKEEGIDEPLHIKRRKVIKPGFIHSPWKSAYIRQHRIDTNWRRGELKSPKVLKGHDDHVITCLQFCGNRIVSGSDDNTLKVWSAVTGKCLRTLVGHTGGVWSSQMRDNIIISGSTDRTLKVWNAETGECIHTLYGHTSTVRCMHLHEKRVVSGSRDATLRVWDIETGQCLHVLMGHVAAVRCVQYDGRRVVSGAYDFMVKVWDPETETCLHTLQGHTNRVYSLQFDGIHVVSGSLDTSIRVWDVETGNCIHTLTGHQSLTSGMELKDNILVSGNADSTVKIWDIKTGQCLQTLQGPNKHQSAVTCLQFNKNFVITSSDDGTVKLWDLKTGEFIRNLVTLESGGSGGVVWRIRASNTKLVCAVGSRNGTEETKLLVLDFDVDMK
MITF inh conf – confirmation of human MITF inhibitors | shares compounds with MITF inh | AlphaScreen MITF homodimerization, biotin/His-MITF beads | inhibition, % at 2.6 µM | hit rate 16% among 4,700 | AID 1259372;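 active = inhibition above a cutoff derived from the DMSO control wells, cut at about 28% in these data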;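 note: inhibitors lower the bead chemiluminescence by keeping MITF from dimerizing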
AS interf DR – counter-screen: compounds optically interfering with AlphaScreen. hit rate 6% among 480. AID 1259373. AlphaScreen optical interference counterscreen, cell-free. IC50, µM. shares compounds with MITF inh; call rule not given here
AlphaScreen intf2 – optically interferes with AlphaScreen signal. shares compounds with MITF inh. inhibition, % at 2.6 µM. LysRS AlphaScreen counterscreen, signal interference, triplicate. hit rate 7.6% among 4,700. AID 1259376;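 active = inhibition above a cutoff derived from the DMSO control wells, cut at about 30% in these data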
GPR151 confirm – human GPR151 activation, confirmation screen; 6,700 tested, under 10 active; AID 1508609; activation, % at 11.2 µM; GPR151 PathHunter beta-arrestin cells, luminescence, 90 min; % of EA-reagent control over plate median; shares compounds with GPR151 activ;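 active = mean percent activation across replicates above the confirmation screen cutoff of 4.91%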
GPR119 ag – GPR119 activation, counter-screen for GPR151 activators. shares compounds with GPR151 activ. GPR119 PathHunter beta-arrestin cells, luminescence, 90 min; 0 = compound-well median, 100 = enzyme-acceptor control. activation, % at 11.2 µM. hit rate 0.3% among 6,700. AID 1508611;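 active = mean percent activation in the counterscreen above 29.09%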;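 note: counterscreen on off-target GPR119 to flag nonselective hits from the GPR151 activator screen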
Large screens that a line does not name were inactive (follow-up assays come after a bar, where shown); ! = not active in a repeat. An excerpt weighted towards active compounds, which were near 3.4% of everything screened.

Cc1cccc(C)c1-n1c(=O)c(C#N)cc2c(=O)n3cccc(C)c3nc21	none
N/N=C(\Cc1ccc2ccccc2n1)c1ccccc1	none
CCOc1c(Cl)cc(C(=O)NNC(=O)OC(C)(C)C)cc1OC	none
O=S(=O)(Nc1nc2ccc(S(=O)(=O)N3CCCCC3)cc2s1)c1ccccc1	GPR151 activ 5.3 | GPR151 confirm inactive | GPR119 ag inactive
CCOCCCNC(=O)/C(C#N)=C/c1c(Oc2ccc(C)cc2)nc2c(C)cccn2c1=O	none
COc1cc(OC)c(C(=O)OC(C)C(=O)NC(N)=O)cc1OC (stereo unspecified)	GPR151 activ 13 | GPR151 confirm inactive | GPR119 ag inactive
CCOC(=O)N1CCN(C(=O)C2CCN(C/C(C)=C/c3ccccc3)CC2)CC1	GPR151 activ 6.6, MITF inh 57.9 | MITF inh conf inactive | AlphaScreen intf2 inactive | GPR151 confirm inactive | GPR119 ag inactive
O=C(c1cccc(F)c1)N1CCN(Cc2cccc(Oc3ccccc3)c2)CC1	none
CCN(CC)C(=O)C1CCCN(c2cc(NC3CCN(Cc4ccccc4)CC3)nc(N)n2)C1 (stereo unspecified)	none
CCN(CC)C(=O)Nc1cccc(Cl)c1	none
C=CCNC(=O)CN1CCC(O)(c2cccnc2)CC1	GPR151 activ 6.2 | GPR151 confirm inactive | GPR119 ag inactive
COc1ccc(Nc2nc(-c3c[nH]c4ccccc34)cs2)cc1	GPR151 activ 5.4 | GPR151 confirm inactive | GPR119 ag inactive
O=S(=O)(c1ccccc1)N1CCN(Cc2ccccc2)CC1	none
O=C(O)c1cc(N=Cc2ccco2)ccc1O	GPR151 activ 5.0, MITF inh 51.4 | MITF inh conf 81.0 | AS interf DR inactive | AlphaScreen intf2 inactive | GPR151 confirm inactive | GPR119 ag inactive
COc1ccc(C(=O)NCCc2sc(-c3ccccc3)nc2C)cc1	GPR151 activ 5.2 | GPR151 confirm inactive | GPR119 ag inactive
CCOC(=O)C1=C(C)N=c2s/c(=C\c3ccc(-c4ccccc4C(=O)O)o3)c(=O)n2C1c1ccccc1OC (stereo unspecified)	GPR151 activ 5.7 | GPR151 confirm inactive | GPR119 ag inactive
CN(C)c1cccc(Nc2nccn3c(-c4cccnc4)cnc23)c1	none
CCNc1nc(NCC)n2c(SCC(=O)Nc3ccccc3C)nnc2n1	GPR151 activ 6.8 | GPR151 confirm inactive | GPR119 ag inactive
O=C1c2ccccc2-c2onc3c(N4CCCCC4)cc(Nc4ccc(Cl)cc4)c1c23	none
CCN1CCN(CCCOc2ccccc2F)CC1	none
COc1cccc(C(=O)Nc2nc3ccc(-c4cn[nH]c4)cc3s2)c1	none
CCOc1cc(OCC)c(C=O)cc1Br	GPR151 activ 6.3 | GPR151 confirm inactive | GPR119 ag inactive
COc1ccc(CC2=NOC(CNC(=O)/C=C/c3ccccc3F)C2)cc1 (stereo unspecified)	none
COCCO[C@H]1[C@H](NC(=O)C(C)C)c2ccccc2C12CCN(C(=O)C1CCCC1)CC2	none
Cc1ccc(N2CC(NC(=O)Nc3ncccc3C)CC2=O)cc1 (stereo unspecified)	GPR151 activ 5.9 | GPR151 confirm inactive | GPR119 ag inactive
O=C(NCc1ccccc1F)c1ccco1	none
Cc1nc2ccccn2c1C(=O)NCCCN1CCOCC1	GPR151 activ 4.9 | GPR151 confirm inactive | GPR119 ag inactive
CC(NS(=O)(=O)c1ccc(S(=O)(=O)NCc2ccccc2)cc1)c1cccs1 (stereo unspecified)	none
O=C(NCSC1=NCCS1)c1ccccc1	GPR151 activ 8.2 | GPR151 confirm inactive | GPR119 ag inactive
Nc1ccc(Cl)c(-c2nc3cc(Cl)ccc3o2)c1	none
C=CCn1c(-c2cccc(C)c2)n[nH]c1=S	none
O=C(NCc1n[nH]c(=S)n1-c1cccc(C(F)(F)F)c1)c1ccc(S(=O)(=O)N2CCCCC2)cc1	GPR151 activ 5.4 | GPR151 confirm inactive | GPR119 ag inactive
Fc1ccccc1-c1cc(NCCCn2ccnc2)nc(-c2ccncc2)n1	GPR151 activ 7.5, MITF inh 61.9 | MITF inh conf 34.4 | AlphaScreen intf2 40.8 | GPR151 confirm inactive | GPR119 ag inactive
O=C(Nn1c(SCc2c(F)cccc2Cl)nc2ccsc2c1=O)c1cccc(Br)c1	none
COc1cc(OC)c(C(=O)OC2CCCC2=O)cc1OC (stereo unspecified)	GPR151 activ 5.2, MITF inh 76.4 | MITF inh conf 67.0 | AS interf DR inactive | AlphaScreen intf2 inactive | GPR151 confirm inactive | GPR119 ag inactive
COCCN1C(=S)NC2CC1(C)Oc1ccccc12 (stereo unspecified)	GPR151 activ 6.1 | GPR151 confirm inactive | GPR119 ag inactive
COc1ccc(C2/C(=C(/O)c3ccccc3)C(=O)C(=O)N2CCCn2ccnc2)c(OC)c1 (stereo unspecified)	GPR151 activ 5.9 | GPR151 confirm inactive | GPR119 ag inactive
N#Cc1cc2c(ccc3ccccc32)oc1=N	GPR151 activ 6.1 | GPR151 confirm inactive | GPR119 ag inactive
O=C(CSc1nnc(CNC(=O)c2ccccc2)o1)NCc1ccco1	GPR151 activ 7.8 | GPR151 confirm inactive | GPR119 ag inactive
CCCS(=O)(=O)N1CCN(Cc2ccc(OC)cc2)CC1	none
COc1ccc(CC(=O)NCc2nnc(SCC(=O)N3CCc4ccccc43)n2-c2ccc(F)cc2)cc1	none
COc1ccc(C=O)cc1Cn1cnc([N+](=O)[O-])n1	GPR151 activ 5.5 | GPR151 confirm inactive | GPR119 ag inactive
Cc1cccc(C)c1N=c1scc(C)n1CCCO	none
O=C(NC1CCCC1)C1CCC(=O)N1C1CCCCC1 (stereo unspecified)	none
CN(c1ccc(C(=O)Nc2ccc(F)c(Cl)c2)cc1)S(=O)(=O)c1ccccc1	GPR151 activ 5.4 | GPR151 confirm inactive | GPR119 ag inactive
O=C(COc1ccc(Cl)cc1)Nc1ccc(-c2cn3cccnc3n2)cc1	GPR151 activ 8.6, FBW7 act 23 | GPR151 confirm inactive | GPR119 ag inactive
